From PubChem BioAssay (NCI)
About 83,000 compounds went through this panel and 20% of them were active in at least one assay; those are over-represented in the sample as a whole.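 Cells were grown in 96-well plates and exposed to the test compound at a single concentration for 48 hours; results are reported as percent growth, with values below 10 considered active.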 Unmarked numbers belong to inactive results. The source made the active and inactive calls.

test system: SK-MEL-5 melanoma; assay: NCI-60 one-dose screen, 48 h (100 = growth as untreated, 0 = no growth, -100 = all killed); details: 10 µM unless noted

| SMILES | growth [%] |
| --- | --- |
| Cn1cc(-c2ccc3nc(-c4ccc(CC(=O)ONc5cc(C(C)(C)C)on5)cc4)cnc3c2)cn1 | 58.8 |
| Cn1cc(C(=O)c2nc(-c3c[nH]c4ccccc34)no2)c2cc(F)ccc21 | 25.3 |
| COc1ccc(CNc2c3ccccc3nc3ccccc23)cc1 | 62.2 |
| O=[N+]([O-])c1cccc(-c2nc3cc4nc5ccccc5[nH]c4cc3n2)c1 | 96.4 |
| COc1c(C(=O)Nc2ccc(C)c(Br)c2)ccc2ccccc12 | 98.3 |
| O=C1C(Cl)=C(NCCCCCCNC2=C(Cl)C(=O)c3ccccc3C2=O)C(=O)c2ccccc21 | 53.2 |
| O=C1c2c(c3c4ccccc4[nH]c3c3ccc4ccccc4c23)C(=O)N1CCN1CCNCC1 | 73.5 |
| COc1ccccc1CNc1c2ccccc2nc2ccccc12 | 59.2 |

test system: UACC-62 melanoma; assay: as above; details: 10 µM unless noted

| SMILES | growth |
| --- | --- |
| COc1cc2c(c(OC)c1OC)CCC(c1cccc(NC(=O)c3ccc(Br)cc3)c1)O2 (stereo not drawn) | 60.6% |
| N#Cc1nc(-c2ccc(F)cc2)oc1S(=O)(=O)N1CCCCC1 | 94% |
| Clc1ccc(/C=N\N=C\c2ccc(Cl)c(Cl)c2)cc1Cl | 84.1% |
| C1CCC([PH+](C2CCCCC2)C2CCCCC2[PH+](C2CCCCC2)C2CCCCC2)CC1.[Au].[CH-]1CCCCC1C1CCCC[N-]1 (stereo not drawn) | -79.7% (active) |
| Cn1c(=O)c2nc(/C=C/c3ccccc3)c(=O)[nH]c2n(C)c1=S | 92.4% |
| COc1ccc(/C=C(\C#N)n2nnc3cc(Cl)ccc32)cc1 | 9.49% (active) |
| O=C(CN1C(=O)NC2NC(=O)NC21)N/N=C/c1ccccc1[N+](=O)[O-] (stereo not drawn) | 90.1% |
| CCN(CC)CC(O)COc1c(Br)c(Br)c(Br)c2c1OC(C)(C)C2 (stereo not drawn) | -43.7% (active) |
| CCCNc1nc2ccccc2c2c1S(=O)(=O)c1ccc(Cl)cc1C2=O | 10.9% |
| CS(=O)(=O)Nc1cncc(-c2ccc3ncnc(Nc4cncc(Cl)c4)c3c2)c1 | 69.6% |
| CN(C)c1ccc(C(=O)OCCCCCCl)cc1 | 94.5% |
| CN(C)c1ccc(-c2c(C#N)c(N)nn2C(=O)c2ccc(NC(=O)c3ccccn3)cc2)cc1 | 73.2% |
| COCCn1cc(-c2csc(-c3cn(C)c4ccc(Br)cc34)n2)c2cccnc21 | 70.5% |
| CC1(C)COB(OCC(C)(C)COB2OCC(C)(C)CO2)OC1 | 106% |
| Cc1c[n+](Cc2ccc3ccccc3c2)cn1Cc1ccc2ccccc2c1 | -30.5% (active) |
| Cn1cc(-c2csc(-c3c[nH]c4ccccc34)n2)c2cnccc21 | -52.7% (active) |
| CCOC(=O)C#Cc1c(C(=O)OCC)nnn1Cc1ccc([N+](=O)[O-])cc1 | 76% |
| CCn1cc(C(=O)O)c(=O)c2cc(F)c(N3CCN(CC(=O)Nc4ccc(S(=O)(=O)Nc5nccc(C)n5)cc4)C(C)C3)c(F)c21 (stereo not drawn) | 94.2% |
| C=C1C(=O)O[C@H]2[C@H]1CC/C(COC(=O)/C=C\C(=O)NCc1ccc(Cn3c(=O)sn(CCI)c3=O)cc1)=C\CC[C@@]1(C)O[C@@H]21 | 55.4% |
| CC1CN(S(=O)(=O)c2oc(-c3ccc(Cl)cc3)nc2C#N)CC(C)O1 (stereo not drawn) | 96.7% |

| SMILES | growth |
| --- | --- |
| Cc1ccc(C)n1-c1ccccc1-n1c(C)ccc1C | 87.5% |
| CCCCCCC12CCC(=O)N1CCc1cncn12 (stereo not drawn) | 95.6% |
| CNC(=O)c1[nH]cc(-c2ccc(OC)cc2)c1-c1cc(OC)c2c(c1OC)OCO2 | 90% |
| C#Cc1c2c(c(OC)c3c1OCO3)[C@H]([C@H]1OC(=O)c3c1ccc(OC)c3OC)N(C)CC2 | 75.6% |
| C=CCc1c(O)c(C(=O)/C=C/c2ccccc2)c(OC)c2ccoc12 | 41.3% |
| O=S(=O)(Nc1ccc(F)cc1F)c1ccc(-c2cnc(C3CC3)o2)cc1 | 27.4% |
| CN1CCN(c2cc(Nc3cc(C4CC4)[nH]n3)nc(Nc3ccc(CC(=O)NCc4cccc(F)c4)cc3)n2)CC1 | 32.7% |
| CC(C)(C)[Si](C)(C)OC1[C@@H](CNC(=O)NC(=O)NC(N)=O)O[C@@H](n2cnc3c(NC(=O)Nc4ccccc4)ncnc32)[C@H]1O[Si](C)(C)C(C)(C)C (stereo partly drawn) | 87.8% |
| COc1ccc(OC)c(-c2nc(SCC(=O)c3ccc(C#N)cc3)[nH]c(=O)c2C#N)c1 | 94.7% |
| COc1ccc(C(C)=O)cc1S(=O)(=O)Nc1c(N)nc(SC)[nH]c1=O | 97.1% |
| CCOC(=O)C1=C(N)Oc2c(sc3c(F)cccc23)C1c1ccc(O)cc1 (stereo not drawn) | 26.3% |
| CCNCCNc1cc(-c2ccc(C(F)(F)F)cc2)c(C#N)c2nc3ccccc3n12 | -74.4% (active) |
| Cn1cc(-c2ccc3nc(-c4ccc(CC(=O)ONc5cc(C(C)(C)C)on5)cc4)cnc3c2)cn1 | 27.6% |
| Cn1cc(C(=O)c2nc(-c3c[nH]c4ccccc34)no2)c2cc(F)ccc21 | 31.7% |
| COc1ccc(CNc2c3ccccc3nc3ccccc23)cc1 | 55.8% |
| O=[N+]([O-])c1cccc(-c2nc3cc4nc5ccccc5[nH]c4cc3n2)c1 | 97.5% |
| COc1c(C(=O)Nc2ccc(C)c(Br)c2)ccc2ccccc12 | 71.6% |
| O=C1C(Cl)=C(NCCCCCCNC2=C(Cl)C(=O)c3ccccc3C2=O)C(=O)c2ccccc21 | 83.5% |
| O=C1c2c(c3c4ccccc4[nH]c3c3ccc4ccccc4c23)C(=O)N1CCN1CCNCC1 | 82% |
| COc1ccccc1CNc1c2ccccc2nc2ccccc12 | 60.5% |
